Assay results taken from PubChem BioAssay AID588446 (NMMLSC, 2011).
Calls of active or inactive are those of the source.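 The calls were made as follows: active = dose fit with top-dose inhibition above 36% and EC50 error under a fifth of EC50, and EC50 under 30 µM; inactive = the rest.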

biological target: Integrin alpha-4 (Homo sapiens) (UniProt P13612); assay: VLA-4 ligand competition with LDV-FITC, dose response, orthogonal assay, cell-based, plate-based, flow cytometry, set 2 (AID 588446); settings: cells, LDV-FITC binding displacement; series mostly up to 66.7 µM
Sequence (P13612 whole entry, looked up): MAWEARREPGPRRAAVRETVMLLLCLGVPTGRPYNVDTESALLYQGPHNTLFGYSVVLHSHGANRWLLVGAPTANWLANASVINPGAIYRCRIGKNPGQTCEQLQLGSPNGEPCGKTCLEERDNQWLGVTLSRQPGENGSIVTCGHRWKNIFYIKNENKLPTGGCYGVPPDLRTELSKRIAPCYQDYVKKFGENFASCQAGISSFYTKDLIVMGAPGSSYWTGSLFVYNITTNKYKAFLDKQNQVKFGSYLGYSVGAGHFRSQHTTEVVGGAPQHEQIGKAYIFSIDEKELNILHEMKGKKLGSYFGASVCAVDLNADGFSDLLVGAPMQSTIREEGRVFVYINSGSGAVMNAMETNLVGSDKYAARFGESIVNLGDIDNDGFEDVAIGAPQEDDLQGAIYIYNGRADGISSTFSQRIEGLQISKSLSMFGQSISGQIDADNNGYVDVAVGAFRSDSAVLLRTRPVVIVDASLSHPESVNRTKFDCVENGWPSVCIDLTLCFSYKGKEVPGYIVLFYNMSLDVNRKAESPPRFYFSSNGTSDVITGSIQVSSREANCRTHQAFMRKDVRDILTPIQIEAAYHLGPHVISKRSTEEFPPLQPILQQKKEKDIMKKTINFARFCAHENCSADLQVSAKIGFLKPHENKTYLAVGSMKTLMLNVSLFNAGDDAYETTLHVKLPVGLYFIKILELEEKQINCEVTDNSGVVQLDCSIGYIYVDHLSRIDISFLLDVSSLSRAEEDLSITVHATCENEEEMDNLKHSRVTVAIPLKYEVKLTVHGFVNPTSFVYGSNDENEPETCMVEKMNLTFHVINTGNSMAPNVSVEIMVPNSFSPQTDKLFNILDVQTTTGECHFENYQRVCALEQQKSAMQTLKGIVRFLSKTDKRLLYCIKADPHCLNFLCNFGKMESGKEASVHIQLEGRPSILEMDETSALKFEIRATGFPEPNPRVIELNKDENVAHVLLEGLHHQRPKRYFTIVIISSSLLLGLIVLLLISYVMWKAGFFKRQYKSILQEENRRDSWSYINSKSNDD

outcome, inactive:
CCOc1ccccc1N1CC(c2nc3ccccc3n2C)CC1=O (centres undefined), CN(Cc1ccco1)C(=O)c1ccc(-n2cnc3ccccc32)cc1, CCn1c(C2CC(=O)N(CCc3ccccc3)C2)nc2ccccc21 (centres undefined), O=C(c1ccc(OCCN2CCCCC2)cc1)c1c(-c2ccc(O)cc2)sc2cc(O)ccc12, Cc1cc(C(=O)N2CCCC2c2ccc3c(c2)OCCO3)sc1C (centres undefined), O=C1C2CC=CCC2C(=O)N1Cc1csc(Cc2ccccc2)n1 (centres undefined), CC(=O)N(C)Cc1nc2ccccc2n1CCOc1ccc(C)cc1, COCCn1c(C2CC(=O)N(c3ccccc3C)C2)nc2ccccc21 (centres undefined), Cc1ccc(-c2nc(CN3C(=O)C4CC=CCC4C3=O)cs2)cc1 (centres undefined), COc1cc(OCc2ccccc2)ccc1CN1CCN(C)CC1, CCn1c(C2CC(=O)N(c3ccccc3OC)C2)nc2ccccc21 (centres undefined), CCN1CC(c2nc3ccccc3n2CCOc2ccccc2)CC1=O (centres undefined), CCOCCn1c(C2CC(=O)N(c3ccccc3)C2)nc2ccccc21 (centres undefined), COc1ccccc1N1CCN(CC(=O)c2ccc(F)cc2)CC1, Cc1nc2ccccc2n1CCc1noc(COc2ccccc2)n1, COc1ccc(C2CCCN2C(=O)c2sccc2C)cc1OC (centres undefined), Cn1cc(C(=O)N2CCCC2c2nc3ccccc3s2)cn1 (centres undefined), CN1CC(c2nc3ccccc3n2CCOc2ccccc2)CC1=O (centres undefined), Cc1nc(C)c(C(=O)N2CCCC2c2nc3ccccc3s2)s1 (centres undefined), CSc1ccccc1OCc1cc(C(=O)N2CCCC2)no1, COCCn1c(C2CC(=O)N(c3cccc(C)c3)C2)nc2ccccc21 (centres undefined), COCCn1c(C2CC(=O)N(Cc3ccco3)C2)nc2ccccc21 (centres undefined), COc1ccccc1Cn1c(C2CC(=O)N(C)C2)nc2ccccc21 (centres undefined), CCN1CC(c2nc3ccccc3n2Cc2ccccc2)CC1=O (centres undefined), Cc1cc(C(=O)N2CCCC2c2nc3ccccc3s2)on1 (centres undefined), Cc1oc(-c2cccs2)nc1CN1C(=O)C2CC=CCC2C1=O (centres undefined), COCC(=O)N1CCC2(CCCN(CCc3ccccc3)C2=O)C1 (centres undefined), Cc1ccc(C)n1-c1ccc(C(=O)N(C)Cc2ccco2)cc1, COc1ccc(-c2nn(Cc3ccccc3)cc2C(=O)N2CCC2)cc1
